# TRb SRC2 PPI: TRbeta-SRC2 interaction inhibition | 280,000 compounds, 0.065% hits | AID 1469 | TRbeta-SRC2 peptide binding, fluorescence polarization; receptor liganded with 1 µM T3 | P10828 | Potency, µM (doses to about 106 µM), most hits filed as inhibitors; note: nearly all actives have a fitted effect of over 50% in size
#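 Assay buffer: 20 mM Tris-HCl, 100 mM NaCl, 10% glycerol, 1 mM EDTA, 0.01% NP-40, 1 mM DTT, 1 uM T3, 5% DMSO; TRb LBD 0.6 uM, Texas Red SRC2 20 nM; FP after 5 hr.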
# BLM inh: blocks DNA unwinding by human BLM helicase | P54132 | recombinant BLM DNA unwinding, fluorescence dequenching | Potency, µM (top dose mostly 56.1 µM), usual class: inhibitors | 350,000 compounds, 0.2% hits; note: nearly all actives have a fitted effect of over 35% in size
# RGS12 GoLoco inh-1: inhibitors of human Gai1-RGS12 GoLoco interaction (red fluorophore); 230,000 compounds, 0.44% hits; P63096; AID 880; Gai1:RGS12 GoLoco peptide FP, rhodamine, 10 min; Potency, µM (titrated, usually from 61.6 µM), actives largely listed as inhibitors; active = well fitted inhibition curve with a large enough effect, not every such curve was filed as active; inactive = no such curve, though single readings can be large or run the other way; note: nearly all actives have a fitted effect of over 30% in size
# Target sequence (P63096 whole entry, looked up): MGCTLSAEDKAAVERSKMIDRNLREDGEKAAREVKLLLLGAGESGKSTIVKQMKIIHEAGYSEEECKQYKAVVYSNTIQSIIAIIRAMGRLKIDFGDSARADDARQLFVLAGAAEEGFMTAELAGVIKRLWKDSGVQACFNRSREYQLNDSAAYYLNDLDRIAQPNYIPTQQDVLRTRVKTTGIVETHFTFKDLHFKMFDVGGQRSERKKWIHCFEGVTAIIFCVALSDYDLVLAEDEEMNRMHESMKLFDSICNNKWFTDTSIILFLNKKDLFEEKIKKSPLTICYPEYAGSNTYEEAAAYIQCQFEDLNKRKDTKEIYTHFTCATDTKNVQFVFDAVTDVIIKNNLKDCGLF
# TexasRed fluor: alters Texas Red total fluorescence, flagging assay interference. TRb/SRC2 Texas Red total fluorescence interference. Potency, µM (highest dose often 106 µM). AID 1479. 280,000 compounds, 0.29% hits; active = well fitted curve in either direction with a large enough effect; inconclusive = small, poorly fitted or top-dose-only effect
#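 Flags fluorescent or light-absorbing compounds by total fluorescence, S + 2P, at 555 nm excitation and 632 nm emission. Mixture: 20 nM Texas Red SRC2 peptide, 0.6 uM human TRb LBD, 1 uM T3, 5% DMSO; compound exposure 5 h at ambient temperature.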
# APE1 inh: blocks human APE1 abasic DNA cleavage; P27695; recombinant APE1, TAMRA/BHQ-2 abasic DNA cleavage fluorescence; Potency, µM (series often up to 65.8 µM), most hits filed as inhibitors; 350,000 compounds, 0.35% hits; AID 2517; note: nearly all actives have a fitted effect of over 55% in size
# Target sequence (P27695 whole entry, looked up): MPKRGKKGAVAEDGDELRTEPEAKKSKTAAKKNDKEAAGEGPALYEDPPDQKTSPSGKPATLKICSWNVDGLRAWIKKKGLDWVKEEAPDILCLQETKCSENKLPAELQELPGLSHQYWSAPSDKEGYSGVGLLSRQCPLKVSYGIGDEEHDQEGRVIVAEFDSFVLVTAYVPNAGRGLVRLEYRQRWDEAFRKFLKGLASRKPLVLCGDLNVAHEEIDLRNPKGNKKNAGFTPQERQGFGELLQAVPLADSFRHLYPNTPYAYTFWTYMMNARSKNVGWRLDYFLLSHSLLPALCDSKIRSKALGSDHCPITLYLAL
#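 0.75 nM APE1 + cpd, 15 min RT; start w/ 50 nM TAMRA/BHQ-2 THF-abasic dsDNA; kinetic fluor 525/598 nm ×3 reads @60 s; Δ(read3−read1); normalized to DMSO and NSC13755 control wells.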
# RECQ1 inh: RECQ1 (human) helicase inhibition | Potency, µM (titrated, usually from 57.3 µM), hits mostly inhibitors | RECQ1 DNA unwinding, red fluorescence kinetic read | 240,000 compounds, 0.54% hits; note: nearly all actives have a fitted effect of over 30% in size
#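 50 nM RECQ1T1 preincubated 15 min with compound in Tris pH 8.0 buffer with MgCl2, DTT, Tween-20 and 2.5 ug/ml poly(dI-dC); started with 200 nM TAMRA/BHQ-2 forked duplex and 2 mM ATP. Unwinding read as fluorescence (525/598 nm), two reads 2 h apart.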
# RGS12 GoLoco inh-2: confirmation of human RGS12 GoLoco motif inhibitors; shares compounds with RGS12 GoLoco inh-1; Gai1/rhodamine-RGS12 GoLoco peptide fluorescence polarization; Potency, µM (doses to about 57.1 µM), usual class: inhibitors; 110 compounds, 50% hits; AID 2390
# A number is an active result; n = inactive; u = inconclusive; x = not tested or not shown; ! = not active in a repeat; [ ] = remark or other dose. Only some compounds are listed: those with a hit (about 0.9% of all), similar ones and a draw of the others. Unless noted, calls come from the whole dose curve; as a rule, active = well fitted curve in the direction sought with a large enough effect; inconclusive = small, poorly fitted or top-dose-only effect, or another doubt; inactive = no such curve, though single readings can be large; an effect the other way counts as inactive or inconclusive.
SMILES,TRb SRC2 PPI,BLM inh,RGS12 GoLoco inh-1,TexasRed fluor,APE1 inh,RECQ1 inh,others
Cc1oc2c(O)c(O)ccc2c(=O)c1-c1ccccc1,n,n,n,n,n,10µM,
O=C1c2cccc3c([N+](=O)[O-])ccc(c23)C(=O)N1c1ccccn1,n,n,28µM,n,n,n,RGS12 GoLoco inh-2=n
CCc1ccc(-n2cccc2/C=C2/C(=N)N3C(=NC2=O)SN=C3S(C)(=O)=O)cc1,n,u,n,n,u,35.5µM,
COc1cc(OC)c(C2CC(=O)N3CN(c4ccc(C)cc4)CSC3=C2C#N)cc1OC (stereo unspecified),n,n,8.9µM,n,n,n,RGS12 GoLoco inh-2=u
O=C(CSc1ccc([N+](=O)[O-])cn1)Nc1ccc2[nH]c(=O)[nH]c2c1,x,n,x,x,n,x,
CCCCCCCCCCCCCCCC(=O)OC[C@H](O)[C@H]1OC(=O)C(O)=C1O,x,x,x,x,8.9µM,x,
CCS(=O)(=O)c1ncc(N(Cc2ccco2)Cc2ccccc2F)c(C(=O)Nc2cccc(Cl)c2)n1,n,n,x,n,x,x,
Nc1c(N2CCOCC2)cc(Cl)c2nonc12,u,n,n,n,n,n,
CCOC(=O)c1c(NC(C)=O)c2c3c(sc2n1Cc1nc(-c2ccccc2Cl)oc1C)CCCC3,n,n,x,17.8µM[quencher],x,x,
Cc1ccc(C)c(N2CCN(C(=O)CN3C(=O)CSc4c3c(C)nn4-c3ccccc3)CC2)c1,n,n,x,n,x,x,
CCCCC1=CC2=CC(=O)C(C)(OC(=O)c3cccs3)C(=O)C2=CO1 (stereo unspecified),n,n,n,n,n,n,
O=C(O)CN(CC(=O)O)CC1=CC2C(=CC1=O)Oc1cc(O)c(CN(CC(=O)O)CC(=O)O)cc1C21OC(=O)c2ccccc21 (stereo unspecified),x,x,x,x,13µM,x,
COc1cccc(-c2csc(N3CCC(C(N)=O)CC3)n2)c1,x,x,x,x,n,x,
Cc1ccc(S(=O)(=O)N2CCCc3cc(NC(=O)c4ccc(C(F)(F)F)cc4)ccc32)cc1,n,n,x,n,x,x,
Cc1ccccc1C(=O)n1nc(-c2cccnc2)nc1NCc1ccccc1,n,n,x,n,x,x,
Cc1nn(C)c(C)c1N1C(=O)c2cccc3c(N)ccc(c23)C1=O,n,n,22µM,n,n,u,RGS12 GoLoco inh-2=13µM
O=c1cc(-c2ccccc2)oc2cc(O)c(O)cc12,n,n,n,n,u,n,
N#C/C(=C\c1ccc(O)c(O)c1)C(=O)OCCc1cccs1,n,n,n,n,n,28µM,
CCc1ccc(-n2nnc(-c3nc(-c4cccs4)no3)c2N)cc1,n,n,x,n,x,x,
CC(C)Cn1nnnc1S(=O)(=O)CCc1ccccc1,n,n,n,n,n,n,
CC(=O)OCC(NC(=O)C(COCc1ccccc1)NC(=O)OC(C)(C)C)C1OC(n2ccc(=O)[nH]c2=O)C(OC(C)=O)C1OC(C)=O (stereo unspecified),n,n,x,n,n,n,
O=C(Nc1scc(-c2ccc(F)cc2)c1C(=O)O)c1ccco1,n,n,n,n,n,n,
CCOC(=O)N1CCc2c(sc3c2c(=O)n(-c2ccc(Cl)cc2)c(=O)n3Cc2cccc(OC)c2)C1,n,n,x,n,x,x,
O=C1CC2(CCCC2)CC(=O)N1CCCCNCC1COc2ccccc2O1 (stereo unspecified),n,x,n,n,n,n,
CCCN(C(=O)c1cccc(-n2cccc2)c1)c1c(N)n(Cc2ccccc2)c(=O)[nH]c1=O,x,x,x,x,6.7µM,x,
SMILES,TRb SRC2 PPI,BLM inh,RGS12 GoLoco inh-1,TexasRed fluor,APE1 inh,RECQ1 inh,others
CCN(CC)c1ccc(NC(=O)CCCN2C(=O)C(c3ccccc3)Oc3cccnc32)c(C)c1 (stereo unspecified),n,n,x,n,x,x,
O=C1CCCC(O)=C1N=Nc1c(Cl)cc(C(F)(F)F)cc1Cl,1.4µM,n,n,28µM[fluorescent],u,13µM,
CCc1ccc(CN(Cc2ccco2)C(=O)c2ccc(OC)cc2)cc1,n,n,x,n,x,x,
C=CCOC(=O)N[C@@H](c1ccc(Br)cc1)C(C(C)=O)C(C)=O,n,n,n,n,n,n,
Cc1ccc(N(C)C(=O)C2CCCN(c3ncnc4c3nc3n4CCCCC3)C2)cc1C (stereo unspecified),n,n,x,20µM[quencher],x,x,
Cc1ccc(CNc2ncnc3c2nc2n3CCCC2)cc1,n,n,x,n,x,x,
CC(=O)N1CCCC1c1nc2ccccc2n1Cc1ccccc1F (stereo unspecified),n,n,x,n,x,x,
CCOc1cccc(CNc2ccc(O)cc2)c1OCc1ccc(Cl)cc1Cl,25µM,u,n,n,u,n,
CC(C)(C)c1ccc(C(=O)Nc2ccc(C(=O)OCc3cc(=O)n4ccsc4n3)cc2)cc1,n,n,x,n,x,x,
COc1ccccc1N1C(=O)C=C(Sc2nc(C)cc(C)n2)C1=O,n,n,1.4µM,n,n,n,RGS12 GoLoco inh-2=u
Cc1ccc(C)c(CN2C(=O)c3ccccc3S(=O)(=O)c3ccc(C(=O)N4CCOCC4)cc32)c1,n,n,x,2.82µM[quencher],x,x,
COc1ccccc1-c1no[n+]([O-])c1C#N,x,x,x,x,n,x,
COc1cc(/C=C2\SC(=S)N(NC(=O)c3cccnc3)C2=O)ccc1O,u,n,n,u,u,25µM,
CCCC[C@@H](C)/C=C(C)/C=C(\C)C(=O)NC1=C[C@@](O)(/C=C/C=C/C=C/C(=O)NC2=C(O)CCC2=O)[C@@H]2O[C@@H]2C1=O,n,u,x,n,u,u,
Cc1cnc(CNc2ncncc2-c2ccc3c(c2)OCO3)cn1,x,n,n,x,n,n,
CC(C)c1ccc(/C=C(\C#N)c2nc(-c3ccc(O)cc3)cs2)cc1,n,n,x,n,x,x,
COC(=O)c1ccc2c(c1)C(C)(C)C(/C=C/c1ccccc1O)=[N+]2C,20µM,n,n,20µM[fluorescent],u,n,
O=C(Nc1cccc([N+](=O)[O-])c1)c1cc2ccccc2cc1O,n,n,n,u,28.2µM,n,
O=c1c2ccccc2sn1-c1ccccc1,n,n,17.8µM,n,n,n,
CC(C)(C)n1ncc2c(=O)n(Cc3cccc(-c4ccccc4)c3)cnc21,x,x,x,x,n,x,
C/C(=N/NC(=O)c1cc2ccccc2cc1O)C1C(=O)c2ccccc2C1=O,n,28.2µM,n,39.8µM[quencher],u,u,
CCNc1ncc2nc(-c3ccccc3)c(=O)n(Cc3ccc(F)cc3)c2n1,x,n,n,x,n,n,
Cc1cc(NC(=O)CSc2ncnc3sccc23)no1,n,n,n,n,n,n,
Cc1cc2nc3c(=O)n(C4CCCCC4)c(=O)[nH]c3nc2cc1N,n,u,n,n,n,n,RGS12 GoLoco inh-2=u
Nc1c(S(=O)(=O)O)cc(NC(=O)c2ccccc2)c2c1C(=O)c1ccccc1C2=O,x,u,x,x,21µM,x,
SMILES,TRb SRC2 PPI,BLM inh,RGS12 GoLoco inh-1,TexasRed fluor,APE1 inh,RECQ1 inh,others
COc1ccc(OC)c(C2OCCC=CC2C)c1 (stereo unspecified),n[11.2 µM],n[12.4 µM],x,n[11.2 µM],u,n[11.5 µM],
CCCCCCCCCCCCCCN(C)C,n,x,x,n,x,x,
CCOc1ccc(N2CC(NC(=O)c3ccc(S(=O)(=O)N4CCCCC4)cc3)CC2=O)cc1 (stereo unspecified),n,n,x,n,x,x,
O=c1c2ccccc2sn1-c1nccs1,n,n,15.8µM,n,n,n,
Cc1cccc(C(=O)n2nc(-c3cccnc3)nc2NCc2ccccc2)c1,n,n,x,0.0089µM[quencher],x,x,
CCOc1ccc(/C=C(\C(=O)O)c2ccc(S(=O)(=O)N3CCCCC3)s2)cc1OC,x,x,x,x,n,x,
